# Data published in PubChem BioAssay (NCI).
# About 79,000 compounds went through this panel and 15% of them were active in at least one assay; those are over-represented in the sample as a whole. Unmarked numbers belong to inactive results. Calls of active or inactive are those of the source. Cut-off read from the data, not from the text of the source: active = growth inhibition above about 70%; inactive = the rest.
# Test: NCI Yeast Anticancer Drug Screen. Data for the rad14 strain (AID 159);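 note: 0% = growth of vehicle-treated control cultures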
# Conditions: S. cerevisiae rad14 strain growth inhibition, stronger effect = higher value
# Method: Growth inhibition of yeast strains with defined genetic alterations is measured as a screen for potential anti-cancer activity. Selected strains with alterations in DNA damage repair or cell cycle control were exposed to compounds and growth inhibition was measured relative to vehicle treated controls. The strain used in this assay is rad14
Compound,growth inhibition (at 1.2 µM) [%],growth inhibition (at 3.7 µM) [%],growth inhibition (at 11.0 µM),growth inhibition (at 33.0 µM),growth inhibition (at 100.0 µM)
COc1ccc2c(C)cc(N/N=C/c3sccc3C)nc2c1,-53,-27,-10%,35%,31%
O=C1C=CC(=Nc2ccc3c(c2)Cc2cc(Cl)ccc2-3)O1,10,32,91% (active),99% (active),97% (active)
Cc1ccc(S(=O)(=O)N/N=C/c2c(O)ccc3ccccc23)cc1,-14,-14,59%,73% (active),83% (active)
CCCCOc1ccc(Nc2c3ccccc3nc3ccccc23)cc1,-77,-66,43%,97% (active),61%
CC(C)(C)[Si](C)(C)OCC1OC(n2cnc3c(N)ncnc32)C2OC(=S)OC12 (stereo not given),0,2,3%,11%,96% (active)
Nc1c([N+](=O)[O-])cc2c3c(cccc13)CC2,11,14,30%,39%,54%
CN(NC(=O)/C(=C/C=C/c1ccccc1)NC(=O)c1ccccc1)C1=C(Cl)C(=O)[N+](c2ccccc2)=CC1,-1,-4,2%,13%,29%
NNc1nnc(-c2ccccc2)nc1Cc1ccccc1,-8,-16,-12%,96% (active),91% (active)
